Measured values taken from PubChem BioAssay (NCI).
This is part of a sample that, as a whole, favours compounds with a hit. Of some 83,000 tested, about 20% had one in any assay.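 Note: values are percent growth. 100 is the growth of untreated cells, values between 100 and 0 indicate rising inhibition; between -100 and 0 indicates cell death.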 Unmarked numbers belong to inactive results. Active and inactive are the calls of the source.

System: SK-OV-3 ovarian
Experiment: NCI-60 one-dose screen, 48 h (100 = growth as untreated, 0 = no growth, -100 = all killed)
Settings: 10 µM unless noted
Method: Growth inhibition of the SK-OV-3 human tumor cell line is measured as a screen for anti-cancer activity. Cells are grown in 96 well plates and exposed to the test compound for 48 hours. Compounds are tested at a single concentration, which is 10^-5 M for most compounds. The reported endpoint is percent growth (GI% or GIPRCNT), where numbers from 0 - 100% represent growth inhibition, and numbers from -100% - 0 represent cell death. For example, a value of 40 represents 60% growth inhibition. A value of 0 means no net growth occurred over the course of the experiment. A value of -40 indicates 40% of cells at the beginning of the experiment died by the end of the experiment. A value of -100 means all cells are dead at the end of the experiment.
NCI-60 Human Tumor Cell Lines Screen was performed using the standard one-dose NCI protocol, which is described in more detail at https://dtp.cancer.gov/discovery_development/nci-60/default.htm.
Compounds with GIPRCNT values below 10 were considered active. Activity score was based on GIPRCNT using the following formula: […]
Score is 0 for GIPRCNT values of 100 or above, 50 for GIPRCNT values of 0, and 100 for GIPRCNT values of -100.

SMILES	growth
Cn1cc(-c2nnc(N)nc2-c2c[nH]c3ccc(F)cc23)c2cccnc21	65.8%
CC(=O)c1cc(C(=O)c2ccccc2)n2c1ccc1ccccc12	85.8%
O=C(NNc1ccccc1)n1c(=O)c2ccccc2c(=O)n1-c1ccccc1	85.5%
COc1ccc([C@H](C)Nc2nc(Cl)nc3ccccc23)cc1	70.5%
N#Cc1c(-c2ccc(Br)cc2)nc2n[nH]c(-c3ccc(Br)cc3)c2c1-c1ccc(F)cc1	72.7%
Cn1nc(C(F)(F)F)cc1-c1cc(Cl)c(COc2ccc(Cl)cc2)c(-c2ccc(Cl)c(C(F)(F)F)c2)c1O	-14.5% (active)
CCCCSc1nc(NCCc2c[nH]c3ccccc23)c(C#N)c(-c2ccccc2)n1	76.6%
COc1cc(/C=C/C(=O)c2ccccc2)ccc1Oc1nc(Nc2ccc(F)cc2)nc(N(C)C)n1	79.7%
CCN(CC)c1ccnc(CNCCSC(c2ccccc2)(c2ccccc2)c2ccc(OC)cc2)c1	-8.81% (active)
CC(=O)N1CCN(Cc2ccc3c(NNC(=O)c4cnccn4)nc4cc(F)ccc4n23)CC1	25%
CC(=O)OC[C@@]1(C)C2CC[C@]3(C)C(CC=C4C5CC(C)(C)CC[C@]5(C(=O)Nc5cccc(C)c5)CC[C@]43C)[C@@]2(C)C[C@@H](OC(C)=O)[C@@H]1OC(C)=O (stereo not given in full)	59.7%
O=C1C(=Nc2ccc(F)c(Cl)c2)c2cccc3cccc1c23	87.4%
C=Cn1cc(C(=O)O)c(=O)c2cc(F)c(N3CCN(c4nccc(-c5nccs5)n4)CC3)cc21	-35.8% (active)
COc1ccc(C(=O)/C=C/c2ccc(OC)c(OCc3ccccc3)c2)cc1OC	24.7%
CC1(C)CC[C@]2(C(=O)O)CC[C@]3(C)C(=CCC4[C@@]5(C)C[C@@H](O)[C@@H]6OC(c7ccco7)OC[C@@]6(C)C5CC[C@]43C)C2C1 (stereo not given in full)	75.6%
C=C1CCC2C3(C)COC(c4ccc(F)cc4)OC3CCC2(C)C1C/C=C1/C(=O)OCC1O (stereo not given)	40.5%
CC(C)c1sc(NC(=O)c2cc(NC(=O)c3cc(NC(=O)c4nccn4C)cn3C)cn2C)nc1C(=O)NCCCN(C)C	60%
C=C1CC[C@@H]2[C@]3(C)COC(c4cn[nH]c4-c4ccc(OC)cc4)O[C@@H]3CC[C@@]2(C)[C@@H]1C/C=C1/C(=O)OCC1O (stereo not given in full)	6.09% (active)
C=C1CCC2C3(C)COC(c4ccc(F)cc4)OC3CCC2(C)C1CC(O)C1=CCOC1=O (stereo not given)	98%
COc1ccc(/C=C/c2nc3ccccc3c(=O)n2CC(=O)Nc2ccc(OC)cc2)cc1	79.3%

SMILES	growth
COc1cc(C2CC(c3cc(OC)c(OC)c(OC)c3)=NN2C(C)=O)ccc1OCc1ccc(F)cc1 (stereo not given)	80.1%
COc1cccc(/C=C/C(=O)c2ccc(OC)c(S(N)(=O)=O)c2)c1	67.8%
COc1cc(OC)c2c3nc4cc(C)c(C)cc4nc3n(CCN(C)C)c2c1	103%
C(=C\c1cc(/C=C/c2ccccc2)c2ccccc2n1)/c1ccccc1	121%
N#Cc1cnn(C(=O)c2ccccc2Br)c1NC(=O)c1ccc(Br)cc1Cl	86.7%
N#Cc1ccc(/C=N/NC(=O)c2[nH]c3ccc(Br)cc3c2-c2ccccc2)o1	44%
Cn1cc(-c2cc(N)n3nc(-c4cn(C)c5ncc(Br)cc45)cc3n2)c2cc(Br)cnc21	104%
CN(C)c1ccnc(CNCCSC2(c3ccc(C(F)(F)F)cc3)c3ccccc3CCc3ccccc32)c1	-17.4% (active)
O=C(COc1ccc(NC(=O)Nc2ccc(Cl)c(Cl)c2)cc1)N=Nc1c(O)[nH]c2ccc(Cl)cc12	-22.2% (active)
COc1ccc(C(=O)/C=C/c2ccc(Cl)c(Cl)c2)cc1S(N)(=O)=O	52.5%
CC1CCCCN1CCCNC(=O)N/C(N)=N/c1nc2ccccc2s1 (stereo not given)	58.8%
COc1ccc(C(=O)/C=C/c2cccnc2)cc1S(N)(=O)=O	88.1%
Cc1sc2c(c1C)C(c1ccc(Cl)cc1)=N[C@@H](CC(=O)NCCCCCNC(=O)COc1ccc(C3CCC(=O)NC3=O)cc1)c1nnc(C)n1-2 (stereo not given in full)	-16.9% (active)
CNC(=O)c1cc(Oc2ccc3nc(NC(=O)Nc4cccc(OC(F)(F)F)c4)sc3c2)ccn1	-30.7% (active)
CCCSc1nc(Nc2ccc(S(N)(=O)=O)cc2)c(C#N)c(-c2cc(OC)c(OC)c(OC)c2)n1	64.9%
COc1ccc(/C=C/c2nc3ccccc3n3c(-c4ccc(Cl)cc4)nnc23)cc1	98.4%
CCOc1ccc(C(=O)NC(=S)Nc2ccc(S(N)(=O)=O)cc2)cc1	102% [100 µM]
COc1cc2oc(-c3cccc(NC(=O)[C@H](Cc4ccccc4)NC(=O)OC(C)(C)C)c3)cc(=O)c2c(OC)c1OC	78.7%
Cc1ccccc1[C@H]1C(C(=O)c2ccc(Cl)cc2)C2(N[C@@H]1c1ccccc1)C(=O)Nc1ccccc12 (stereo not given in full)	-3.38% (active)
COc1ccc(NC(=O)Cn2c(O)c(N=Nc3ccc(S(N)(=O)=O)cc3)c3ccccc32)cc1	30.3%
